Screening results deposited in PubChem BioAssay by several laboratories.
tim10-1 inh = growth inhibitors of tim10-1 mutant yeast; S. cerevisiae tim10-1 ts strain growth, BacTiter-Glo, 24 h; inhibition, % at 20 µM; AID 463190; actives 2.2% (n = 330,000);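 active means inhibition of at least 40%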;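 further: mutant grown at 25 °C; 0% = DMSO wells with yeast and 100% = wells holding no yeast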
TIM10 inh = growth inhibitors of TIM10 yeast strain; S. cerevisiae TIM10 strain growth, BacTiter-Glo luminescence, 24 h; inhibition, % at 10 µM; actives 1.4% (n = 330,000); AID 463195;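 active means inhibition of 40% or more at the single tested concentration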;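 further: wild-type TIM10 isogenic control strain grown at permissive 25 °C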
PfHsp90 set2 = reduces growth (ATP signal) of yeast expressing P. falciparum Hsp90 | S. cerevisiae expressing PfHsp90, BacTiter-Glo ATP, 48 h; yeast lacking PDR1 and PDR3 efflux regulators | inhibition, % at 9.4 µM | actives 0.32% (n = 310,000);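 active means every replicate shows inhibition above about 80%, whatever the replicate mean, limit read from the data; inconclusive means mean inhibition reaches the set limit but some replicate falls short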;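 further: 0% = DMSO neutral controls and 100% = 20 µM radicicol positive controls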
Calb FLC = affects C. albicans growth with fluconazole | C. albicans CaCi-2 (fluconazole-resistant clinical isolate) + fluconazole, Alamar Blue growth, 48 h | growth inhibition, % (concentration not given with the values) | actives 0.57% (n = 300,000) | AID 1979;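 active means growth inhibition above about 58% in most replicates, limit read from the data, passing the limit was not always enough; inconclusive means exactly half the replicates above a set limit; inactive means most replicates below a set limit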;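 further: all wells also contain fluconazole at 8 µg/ml as a sub-toxic cotreatment; 0% = median of DMSO wells and 100% = median of geldanamycin control wells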
tim23-1 inh = inhibits growth of tim23-1 mutant yeast; AID 463212; S. cerevisiae tim23-1 growth, BacTiter-Glo luminescence, 24 h; actives 1.3% (n = 330,000); inhibition, % at 20 µM;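 active means growth inhibition of the mutant yeast at or above 50%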;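 further: temperature-sensitive mutant grown at 25 °C; plate controls were DMSO-treated mutant yeast for no effect and medium wells lacking yeast for full effect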
SKKanGAS inh = inhibitors of SKKanGAS S. pyogenes growth in kanamycin (SK-promoter or general growth effect). BacTiter-Glo, 6 h. inhibition, % at 7.5 µM. actives 1.3% (n = 300,000);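 active means mean replicate score, as percent of positive control median, at least 50; inconclusive means mean below 50 but one replicate at or above 50; inactive means mean and every replicate below 50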;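 further: strain carries kanamycin resistance gene driven by streptokinase promoter and grows in 40 µg/ml kanamycin; loss of luminescence reflects streptokinase promoter inhibition or plain growth inhibition; 0% = median of DMSO wells and 100% = positive control at its reference dose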
tim23-1 confirm = tim23-1 yeast growth inhibition, confirmed. shares compounds with tim23-1 inh. S. cerevisiae tim23-1 growth, BacTiter-Glo luminescence, 24 h. inhibition, % at 20 µM. actives 83% (n = 4,400). AID 463218;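 active means inhibition above about 39% in either of two replicate wells at 20 µM, limit read from the data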;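 further: temperature-sensitive tim23-1 mutant grown at 25 °C; 0% = DMSO wells with yeast and 100% = medium wells without yeast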
An asterisk follows results filed as active; ? = inconclusive; . = no result shown. Shown are actives, neighbours in structure and some others; about 4.7% of the full set was active somewhere.

SMILES	tim10-1 inh	TIM10 inh	PfHsp90 set2	Calb FLC	tim23-1 inh	SKKanGAS inh	tim23-1 confirm
Cn1c(=O)c2c(nc3n2CC(COc2ccccc2)O3)n(C)c1=O (stereo not drawn)	-7	-8	-13	18	-3	-2	.
COc1cc(NC(=O)C2CC(c3c(F)cccc3Cl)=NO2)c(OC)cc1Cl (stereo not drawn)	12	-4	-40	3	26	31	.
O=C(/C(=C/O)N=Nc1ccccc1)c1ccco1	27	34	-4	-14	55*	0	59*
O/N=C/c1ccccc1Oc1ccc(Cl)cc1	-65	-26	3	-11	11	-4	.
N/C(=N\OC(=O)c1cccc(F)c1)c1ccccn1	2	16	45	10	16	8	.
Cc1cc(NC(=O)COc2coc(CN3CCN(c4ccccc4F)CC3)cc2=O)no1	-2	1	-3	5	5	7	.
O=C(Nc1ccc(Cl)cc1)Nc1ccccc1Sc1ncc([N+](=O)[O-])s1	-13	5	-18	-5	54*	31	72*
CN1c2ccccc2C(=O)C(=C2SCCCS2)S1(=O)=O	25	38	0	10	53*	-6	54*
COc1ccc(-c2coc3cc(OC(C)=O)c(OC)cc3c2=O)cc1	4	19	-11	.	53*	.	28
Cn1ccsc1=NC(=O)c1ccc(Cl)c([N+](=O)[O-])c1	-1	-7	10	7	-1	-2	.
COc1ccc(NC(=O)CN2C(=O)C(C)Oc3ccccc32)cc1OC (stereo not drawn)	1	-9	-1	-5	1	3	.
Cc1cc(=O)oc2cc(OCC(=O)NC3CCCCC3)ccc12	-17	-3	12	10	2	6	.
CCOC(=O)c1c(NC(=O)C2C3C=CC(CC3)C2C(=O)O)sc(C)c1C (stereo not drawn)	16	14	-11	2	18	3	.
CC(NC(=O)c1ccncc1)c1ccc(Cl)cc1Cl (stereo not drawn)	-12	-11	-2	-15	23	-1	.
O=C(Nc1ccc2c(c1)oc1ccccc12)c1ccc(Br)o1	-12	28	-11	?	52*	-7	38
CCC(=O)Nc1nc2ccccc2n1Cc1ccccc1	28	10	4	-17	8	6	.
CC1CCc2c(c3ccccc3n2C(=O)CCl)C1 (stereo not drawn)	39	31	10	0	69*	-5	56*
Cc1cc(NC(=O)C2CC(=O)N(c3cccc(Cl)c3)C2)no1 (stereo not drawn)	-11	-28	15	3	-4	-14	.
O=C(CN(C(=O)CCC(=O)Nc1nccs1)c1cccc(C(F)(F)F)c1)NCC1CCCO1 (stereo not drawn)	-17	1	-22	2	16	-1	.
O=C(NC1CCCCC1)c1cc(C2CC2)nn1-c1ccccc1	12	6	-7	.	35	.	.
COc1ccc(NC(=O)C#Cc2ccccc2)cc1	-26	24	-11	3	51*	0	55*
COc1ccccc1Nc1nc2ccc(C)cc2n2cnnc12	32	21	-8	50	51*	-7	32
N#Cc1nc(-c2cccc3ccccc23)oc1NCC1CCCO1 (stereo not drawn)	30	33	.	-3	54*	1	52*
O=C(O)CCCn1c(O)c(C=C2N=c3ccccc3=N2)sc1=S	8	-14	-32	6	6	5	.
Cc1cc(-c2ccccc2)n[nH]1	8	-7	6	-16	10	3	.
SMILES	tim10-1 inh	TIM10 inh	PfHsp90 set2	Calb FLC	tim23-1 inh	SKKanGAS inh	tim23-1 confirm
O=C(OCC(=O)N1CCCC1=O)c1ccc(O)cc1O	-6	14	10	-5	5	4	.
CN(C(=O)CSc1cc(C(=O)c2nccn2C)c2ccccc2n1)c1ccccc1	17	29	5	4	50*	7	41*
CCC(=O)Nc1ccc(C(=O)NNC(=O)c2ccccc2)cc1	-7	0	2	32	26	8	.
COc1ccc([C@H]2[C@H](C(=O)C(C)(C)C)N3N=Cc4ccccc4C3C23C(=O)OC(C)(C)OC3=O)cc1 (stereo partly drawn)	35	10	5	-7	15	3	.
O=C(Cn1ncc2c1-c1ccccc1OC2)Nc1nc2ccccc2s1	12	27	-4	-9	62*	-3	57*
Cc1ccc(C(=O)N/C(=C\c2cn(C)c3ccccc23)C(=O)NCCN2CCOCC2)cc1	-9	4	-3	2	-6	-1	.
CC(C)NC1=C(Cl)C(=O)c2ccccc2C1=O	36	19	-20	19	55*	1	45*
c1ccc(Nc2nc(-c3cccs3)cs2)nc1	17	29	-13	-3	57*	-2	34
CC(=O)C1=C(O)C(=O)N(c2ccc(O)cc2)C1c1ccccc1Cl (stereo not drawn)	11	-6	-12	-9	10	1	.
Cc1csc2nc(O)c(C(=O)NCCCc3ccccc3)c(=O)n12	26	25	-46	5	73*	35	53*
O=c1oc(-c2ccccc2F)nc2c1cnn2-c1ccccc1	33	39	-12	-30	56*	-10	54*
Cn1c(=S)c2[nH]c(SCC3CCCO3)nc2n(C)c1=O (stereo not drawn)	.	.	-12	.	.	.	.
O=C(Nc1nc(-c2cccs2)c(-c2ccccc2)s1)c1ccco1	26	36	-26	1	55*	52*	62*
COc1cccc(C(=O)Oc2cc3c4c(c2)C(C)=CC(C)(C)N4C(=O)C3=O)c1	28	29	-117	3	63*	18	70*
Cc1ccoc1C(=O)Nc1ccc2ccccc2c1	31	29	25	-3	54*	0	50*
O=c1c(-c2ccccc2)c(-c2ccccc2)oc2cc(O)cc(O)c12	22	30	123*	-19	55*	5	-24
Cc1n[nH]c(C)c1N=Nc1ccc(Br)cc1	-36	28	27	?	62*	29	25
NNc1ncnc2scc(-c3ccc(Cl)cc3)c12	6	31	19	15	58*	0	50*
CCOc1cc(/C=C2\C(=O)ON=C2C)ccc1OCc1ccccc1	32	12	11	5	51*	26	41*
Cc1cccc(-c2n[nH]c(=S)n2/N=C/c2cccs2)c1	10	33	.	60	51*	5	43*
O=C(NC(c1ccccc1)c1cc(Cl)c2cccnc2c1O)c1cccnc1 (stereo not drawn)	36	-17	.	92*	70*	94*	80*
CC(C)=CCc1cc(-c2oc3cc(O)cc(O)c3c(=O)c2O)ccc1O	8	-34	.	-10	51*	31	51*
O=C1/C(=C/c2cccs2)N=C(c2cccs2)N1Nc1ccccc1	23	30	-8	-4	57*	-5	51*
COc1cc(OC)c(C(=O)N(CCc2ccccc2)Cc2ccccc2)cc1OC	23	10	-10	23	13	3	.
CCOc1ccc(N(CC(=O)Nc2cc(C)ccc2C)S(=O)(=O)c2c(C)[nH]c(=O)[nH]c2=O)cc1	7	6	18	-6	-12	-1	.
